We go through three compounds from PubChem BioAssay (EPA / NIEHS).

Read-out in assay [1]: Interleukin-1 alpha (IL1a), IL1A (gene 3552)
The experiment in a line: BSK_KF3CT_IL1a: BioMAP Diversity Plus: KF3CT Assay for Interleukin-1 alpha (IL1a) Biomarker Activity (AID 2283070). The conditions noted are these: primary human keratinocytes with fibroblasts; actives raise or lower the signal. The procedure, abridged: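 Readout is IL-1a level by ELISA, compared bidirectionally with DMSO as baseline. Cells: human keratinocytes co-cultured with foreskin fibroblasts, harvested 24 h post-dose.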

Read-out in assay [2]: TIMP metallopeptidase inhibitor 2 (TIMP2), TIMP2 (gene 7077)
The experiment in a line: BSK_KF3CT_TIMP2: BioMAP Diversity Plus: KF3CT Assay for TIMP metallopeptidase inhibitor 2 (TIMP2) Biomarker Activity (AID 2283071). The note with it: primary human keratinocytes with fibroblasts; actives raise or lower the signal. In a few lines: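 Measurements come from ELISA detection of TIMP-2 at 24 hours in a dosed human keratinocyte and foreskin fibroblast co-culture. DMSO serves as negative control and baseline.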

Read-out in assay [3]: Transforming growth factor beta 1 (TGFb1), TGFB1 (gene 7040)
The experiment in a line: BSK_KF3CT_TGFb1: BioMAP Diversity Plus: KF3CT Assay for Transforming growth factor beta 1 (TGFb1) Biomarker Activity (AID 2283072). The conditions noted are these: primary human keratinocytes with fibroblasts; actives raise or lower the signal. The procedure, abridged: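 TGF-b1 ELISA on a 24 h dosed co-culture of human keratinocytes and foreskin fibroblasts; cytotoxicity tracked in parallel cultures by SRB staining.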

Read-out in assay [4]: C-C motif chemokine 2 (Homo sapiens) (UniProt P13500)
Kind of assay: BSK_KF3CT_MCP1: BioMAP Diversity Plus: KF3CT Assay for Monocyte Chemoattractant Protein 1 (MCP1/CCL2) Biomarker Activity (AID 2283073). The note with it: primary human keratinocytes with fibroblasts; actives raise or lower the signal. The procedure, abridged: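 Keratinocytes and foreskin fibroblasts were co-cultured, dosed with chemical, and sampled 24 h later. MCP-1 was quantified by ELISA, and the endpoint was analyzed with bidirectional fitting using DMSO as negative control.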

Read-out in assay [5]: Matrix Metallopeptidase 9 (MMP9), MMP9 (gene 4318)
Kind of assay: BSK_KF3CT_MMP9: BioMAP Diversity Plus: KF3CT Assay for Matrix Metallopeptidase 9 (MMP9) Biomarker Activity (AID 2283074).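 On AC50: MMP9 protein level quantified by ELISA in the co-culture.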 The note with it: primary human keratinocytes with fibroblasts; actives raise or lower the signal. In a few lines:
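Values come from bidirectional fitting relative to DMSO of MMP-9 levels, which were measured by ELISA. Measurements were taken 24 h after chemical dosing of a keratinocyte and foreskin fibroblast co-culture.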

Read-out in assay [6]: urokinase plasminogen activator (uPA), PLAU (gene 5328)
Kind of assay: BSK_KF3CT_uPA: BioMAP Diversity Plus: KF3CT Assay for urokinase plasminogen activator (uPA) Biomarker Activity (AID 2283075). The conditions noted are these: primary human keratinocytes with fibroblasts; actives raise or lower the signal. The procedure, abridged:
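Values derive from bidirectional fitting against DMSO controls. Keratinocyte/foreskin fibroblast co-cultures received chemical; 24 h later uPA was detected by ELISA, with SRB total-protein staining in parallel wells for overt cytotoxicity.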

Read-out in assay [7]: CD40, CD40 (gene 958)
Kind of assay: BSK_LPS_CD40: BioMAP Diversity Plus: LPS Assay for CD40 Biomarker Activity (AID 2283076). The conditions noted are these: primary human HUVEC with PBMC; actives raise or lower the signal. In a few lines:
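CD40 signal, measured by ELISA, is fitted in both directions relative to DMSO vehicle. The system is an LPS-driven human vascular primary co-culture of endothelial cells and PBMC, sampled 24 h after compound addition.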

Read-out in assay [8]: E-selectin (Homo sapiens) (UniProt P16581)
Kind of assay: BSK_LPS_Eselectin: BioMAP Diversity Plus: LPS Assay for Eselectin Biomarker Activity (AID 2283077). The conditions noted are these: primary human HUVEC with PBMC; actives raise or lower the signal. In a few lines: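 Signal of E-selectin, detected by ELISA, served as the endpoint; cells were umbilical vein endothelium with PBMC, read 24 h after treatment. DMSO defined baseline, and both increases and decreases were fitted.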

Read-out in assay [9]: Interleukin-8 (IL8), CXCL8 (gene 3576)
The experiment in a line: BSK_LPS_IL8: BioMAP Diversity Plus: LPS Assay for Interleukin-8 (IL8) Biomarker Activity (AID 2283078). The conditions noted are these: primary human HUVEC with PBMC; actives raise or lower the signal. The procedure, abridged:
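Endothelial cells and PBMC from human donors are co-cultured, treated with chemicals and LPS, then assayed for IL-8 by ELISA after 24 h. Parallel SRB staining (0.1% SRB after 10% TCA fixation, 560 nm) flags cytotoxicity.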

A short description of assay [10]: BSK_LPS_SRB: Viability Assessment in the BioMAP Diversity Plus: LPS Assay (AID 2283079).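 Further: total protein by sulforhodamine B absorbance as a cytotoxicity measure; measured one day after compound addition; fitted in both directions against DMSO so loss or gain of signal counts.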 The note with it: primary human HUVEC with PBMC. In a few lines: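 Overt cytotoxicity was gauged by sulforhodamine B total-protein staining in a primary human vascular endothelial and mononuclear cell co-culture 24 h post-dosing. Activity was fitted in both directions relative to DMSO.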

Read-out in assay [11]: Interleukin-1 alpha (IL1a), IL1A (gene 3552)
The experiment in a line: BSK_LPS_IL1a: BioMAP Diversity Plus: LPS Assay for Interleukin-1 alpha (IL1a) Biomarker Activity (AID 2283080). The conditions noted are these: primary human HUVEC with PBMC; actives raise or lower the signal. In a few lines:
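Measured: IL-1 alpha via ELISA at 24 h in LPS-activated human umbilical vein endothelium–PBMC co-culture. Baseline: DMSO, bidirectional fitting.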

Read-out in assay [12]: Monocyte Chemoattractant Protein-1 (MCP1), CCL2 (gene 6347)
The experiment in a line: BSK_LPS_MCP1: BioMAP Diversity Plus: LPS Assay for Monocyte Chemoattractant Protein-1 (MCP1) Biomarker Activity (AID 2283081).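 On AC50: secreted MCP-1 protein quantified by ELISA in culture supernatant.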 The note with it: primary human HUVEC with PBMC; actives raise or lower the signal. The procedure, abridged:
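LPS-stimulated HUVEC/PBMC co-culture; chemical, 24 h; MCP-1 by ELISA; bidirectional fit vs DMSO; cytotoxicity via SRB (0.1% stain, 10% TCA fix, 560 nm) in parallel wells.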

Assay [13] can be described thus: BSK_LPS_PGE2: BioMAP Diversity Plus: LPS Assay for Prostaglandin E2 (PGE2) Biomarker Activity (AID 2283082).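 On AC50: secreted prostaglandin E2 measured by ELISA in LPS-stimulated co-culture.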 The conditions noted are these: primary human HUVEC with PBMC; actives raise or lower the signal. The procedure, abridged: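 Primary human endothelial cells and blood mononuclear cells, co-cultured with LPS, receive test chemical; PGE2 ELISA follows at 24 h, with SRB-stained parallel cultures flagging cytotoxicity.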

Read-out in assay [14]: Tissue Factor, F3 (gene 2152)
Kind of assay: BSK_LPS_TissueFactor: BioMAP Diversity Plus: LPS Assay for Tissue Factor Biomarker Activity (AID 2283084). The note with it: primary human HUVEC with PBMC; actives raise or lower the signal. The procedure, abridged: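 In this co-culture system of umbilical vein endothelium with PBMC, stimulated with LPS, cell-surface CD142 is detected by ELISA at 24 h. Endpoint values derive from bidirectional fitting, DMSO serving as baseline.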

Read-out in assay [15]: Tumor necrosis factor (Homo sapiens) (UniProt P01375)
The experiment in a line: BSK_LPS_TNFa: BioMAP Diversity Plus: LPS Assay for Tumour Necrosis Factor alpha (TNFa) Biomarker Activity (AID 2283085).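 On AC50: TNFa protein level quantified by ELISA in the co-culture.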 The conditions noted are these: primary human HUVEC with PBMC; actives raise or lower the signal. In a few lines: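 ELISA-based TNFa endpoint in a human endothelial–PBMC co-culture sampled 24 h post-exposure. Curves were fitted in both directions using DMSO as baseline of activity.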

Read-out in assay [16]: Vascular cell adhesion molecule 1 (VCAM1), VCAM1 (gene 7412)
The experiment in a line: BSK_LPS_VCAM1: BioMAP Diversity Plus: LPS Assay for Vascular cell adhesion molecule 1 (VCAM1) Biomarker Activity (AID 2283086). The note with it: primary human HUVEC with PBMC; actives raise or lower the signal. In a few lines: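 Measured by ELISA: VCAM-1 in LPS-activated HUVEC/PBMC co-cultures 24 h after treatment. Values reflect bidirectional fitting with DMSO as baseline.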

Read-out in the next assay: CD38, CD38 (gene 952)
Kind of assay: BSK_SAg_CD38: BioMAP Diversity Plus: SAg Assay for CD38 Biomarker Activity (AID 2283087). The conditions noted are these: primary human HUVEC with PBMC; actives raise or lower the signal. In a few lines:
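Measures CD38 on a human endothelial/PBMC co-culture driven by SEB and TSST-1, 24 h after compound exposure, using ELISA with fluorescence detection; DMSO defines baseline for bidirectional curve fitting.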

Read-out in assay [17]: CD40, CD40 (gene 958)
Kind of assay: BSK_SAg_CD40: BioMAP Diversity Plus: SAg Assay for CD40 Biomarker Activity (AID 2283088). The conditions noted are these: primary human HUVEC with PBMC; actives raise or lower the signal. The procedure, abridged: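 Fluorescence ELISA read-out of CD40 from umbilical vein endothelium plus peripheral blood mononuclear cells, sampled 24 h after dosing. Values come from bidirectional curve fitting with DMSO as baseline.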

Read-out in a further assay: CD69, CD69 (gene 969)
Kind of assay: BSK_SAg_CD69: BioMAP Diversity Plus: SAg Assay for CD69 Biomarker Activity (AID 2283089).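 On AC50: cell surface CD69 protein quantified by ELISA with fluorescence detection.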 The note with it: primary human HUVEC with PBMC; actives raise or lower the signal. The procedure, abridged: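 HUVEC co-cultured with PBMC were dosed with chemical, and CD69 was measured by ELISA with fluorescence read-out 24 h later. Bidirectional curve fitting used DMSO as negative control and activity baseline.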

Read-out in assay [18]: Macrophage colony-stimulating factor (MCSF), CSF1 (gene 1435)
Kind of assay: BSK_LPS_MCSF: BioMAP Diversity Plus: LPS Assay for Macrophage colony-stimulating factor (MCSF) Biomarker Activity (AID 2283083). The conditions noted are these: primary human HUVEC with PBMC; actives raise or lower the signal. In a few lines:
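Compound is added to a human vascular primary co-culture of umbilical vein endothelium and blood mononuclear cells. After 24 h, M-CSF is quantified by ELISA. Signal changes are fitted in both directions against DMSO.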

Activity calls are given as the source filed them. How the source made its calls: active means hit-call score of the fitted dose curve at least 0.9, where 1 is the maximum; inactive means score below 0.9.

Sequence of Tumor necrosis factor (Homo sapiens) (P01375 whole entry, looked up): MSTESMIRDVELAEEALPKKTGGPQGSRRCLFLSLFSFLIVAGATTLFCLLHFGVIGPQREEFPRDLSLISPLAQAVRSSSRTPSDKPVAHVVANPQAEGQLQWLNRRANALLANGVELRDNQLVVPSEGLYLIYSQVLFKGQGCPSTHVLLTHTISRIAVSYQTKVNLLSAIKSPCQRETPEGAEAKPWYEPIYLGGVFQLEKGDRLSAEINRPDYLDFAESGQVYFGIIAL
Sequence of E-selectin (Homo sapiens) (P16581 whole entry, looked up): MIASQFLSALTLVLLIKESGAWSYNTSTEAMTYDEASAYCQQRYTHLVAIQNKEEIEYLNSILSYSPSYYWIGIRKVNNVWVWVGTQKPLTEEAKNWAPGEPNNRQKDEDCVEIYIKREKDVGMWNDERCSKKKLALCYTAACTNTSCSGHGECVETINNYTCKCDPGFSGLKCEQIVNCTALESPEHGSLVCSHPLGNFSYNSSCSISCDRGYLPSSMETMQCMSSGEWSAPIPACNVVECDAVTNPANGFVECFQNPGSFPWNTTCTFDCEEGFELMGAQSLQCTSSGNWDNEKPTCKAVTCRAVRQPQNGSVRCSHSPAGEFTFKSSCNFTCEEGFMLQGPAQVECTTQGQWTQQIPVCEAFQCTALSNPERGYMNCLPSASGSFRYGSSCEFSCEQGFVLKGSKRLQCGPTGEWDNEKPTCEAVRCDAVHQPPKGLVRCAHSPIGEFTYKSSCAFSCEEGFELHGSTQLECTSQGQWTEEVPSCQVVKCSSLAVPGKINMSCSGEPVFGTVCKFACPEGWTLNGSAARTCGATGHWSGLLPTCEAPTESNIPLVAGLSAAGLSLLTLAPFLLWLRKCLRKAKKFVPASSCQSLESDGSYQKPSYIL

For the compound `Cc1ccc2c(c1N)C(=O)c1ccccc1C2=O`, the outcome is “inactive” in [1]; “inactive” in assay [3]; “inactive” in assay [4]; “inactive” in assay [5]; “inactive” in assay [6]; “inactive” with CD40, CD40 (gene 958) [7]. Also, the outcome in assay [8], in [9], in assay [10], in [11], in assay [12] and in assay [13] was inactive. Moreover, the outcome in [15] is “inactive”; in assay [16] it was “inactive”; in the assay with CD40, CD40 (gene 958) [17], “inactive”; in the assay with CD69, CD69 (gene 969) it was “inactive”. Besides, the AC50 – broadly, the concentration giving half of the maximal activity seen – in assay [2] was 6.86 µM (active); in assay [14] it was 20 µM (active); with CD38, CD38 (gene 952) it was 12.6 µM (active).

For the compound `CC(C)Nc1ccc(Nc2ccccc2)cc1`, the concentration at half-maximal activity (AC50) in assay [1] was 24.4 µM (active); in assay [2], 28.9 µM (active); in assay [3], 17.3 µM (active); in [4] it was 33.3 µM (active); in assay [5], 20 µM (active); in assay [6] it was 31.6 µM (active). Besides, the concentration at half-maximal activity (AC50) was 14 µM (active) with CD40, CD40 (gene 958) [7]; 12.9 µM (active) in assay [8]; 20 µM (active) in assay [9]; 15.8 µM (active) in assay [10]; 9.74 µM (active) in assay [11]; 10.1 µM (active) in assay [12]. Besides, the AC50 in assay [13] is 16.6 nM (active); in assay [18], 8.91 µM (active); in assay [14], 8.74 µM (active); in assay [15] it was 12.7 µM (active); in assay [16], 10.2 µM (active); with CD38, CD38 (gene 952), 4.14 µM (active). Moreover, the AC50 with CD40, CD40 (gene 958) [17] was 13.1 µM (active); with CD69, CD69 (gene 969) it was 3.37 µM (active).

Regarding `CCNc1nc(Cl)nc(NC(C)(C)C)n1`, the result in [1], in [2], in assay [3], in assay [4], in [5] and in assay [6] was inactive. Further, the outcome in the assay with CD40, CD40 (gene 958) [7] was “inactive”; in [8], “inactive”; in assay [9], “inactive”; in [10], “inactive”; in [11], “inactive”; in assay [12], “inactive”. Moreover, the outcome in assay [13] was “inactive”; in assay [18], “inactive”; in assay [14] it was “inactive”; in assay [16], “inactive”; with CD69, CD69 (gene 969) it was “inactive”. In addition, the concentration at half-maximal activity (AC50) in [15] is 5.47 µM (active); in the assay with CD38, CD38 (gene 952) it was 7.93 µM (active); with CD40, CD40 (gene 958) [17], 20 µM (active).
